Whole data set: some 9,900 sequences, median “r (bound/input frequency ratio)” near 0.7, cut for the highest 2% near 6.5. Only a selection was taken, and the highest values are over-represented in it overall.
B1: ENSMUSG00000029636.202|Wasf3|244:248 (ssRNA)
RNA: GGGAGUUCUACAGUCCGACGAUCGCUUCGAUAUCCGCAUGCUAACCAAAUGGCGAUUCCAUAGUCCUGGCUGAGGCAGGGGCUCAAAGUCCAGUGUCUGCUUUGCAAUUCUGGAAGGACAGCUGCUUAUUUAAAUAAGUCUGUGAUAUCCGCAGGCUUGGGUUACAGGGAGGACCUUGCAGAGGGACCAGGACACUGCCUUCCCUUAGGUGCAUUAUUUACGUGGCCUGCAGCUCUUAAUAUCUCUCACUGUUUAUGAAAAGAAAGAUUCAGAUCCGGGGUGACAUACACACAGUUGACAGGGCUCUUGCGGUCGCACUAGUGUGGAAUUCUCGGGUGUCAAGG
B2: ENSMUSG00000061578.835|Ksr2|29:33;71:75;146:150 (ssRNA)
RNA: GGGAGUUCUACAGUCCGACGAUCGCUUCGAUAUCCGCAUGCUAAAGGGCUCAGUCCAUAGCUGCCUGACUCACACAUUCUAGGCCUUUCUUGAGGCAAGUGUUCAUCAUGAUACACACAGGGUGAGGAGGAGUUUCUUCAUGGCAAACAGGAAGCAAAGAGCAAUACAGGAAAAGGUCAGGGGUGAGAACACACAUUGCCACUUCCUCCAGCUAGGACCUUUGAGCAUCACAUUGUGAAGCCAUCCAGGGACUUGGGGGUUAGGUCAGAGGUAUCAAUACAUCUCCGGAAACAUCGUCACAGACUCUUGCGGUCGCACUAGUGUGGAAUUCUCGGGUGUCAAGG
B3: ENSMUSG00000004113.468|Cacna1b (ssRNA)
RNA: GGGAGUUCUACAGUCCGACGAUCGCUUCGAUAUCCGCAUGCUAGCAAAAAUUUAUAUUUAACAGUGUUGAGAGAGAGAGAGAGAGAGCGAGAGAGAGAGAGAUCCAGUCAUGCAACACAAAUGGGAUCUACUUUUAAACAACAGUCCUUUGACUAGUUUGCUGCCUGAAUAAUAUUUACAAACUAAACUUUGGAUUCUGCUCUUGUUUCUACAAUGAUUUUUUGUAUAAAGCAAAGUCCUUGGAUUAAAUAAAAACAACCCAAAAAAAAAAUCAAAAUCAAAACCCAGGAUGCAACUGGGUGACUCUUGCGGUCGCACUAGUGUGGAAUUCUCGGGUGUCAAGG
B4: ENSMUSG00000058297.109|Spock2|57:62 (ssRNA)
RNA: GGGAGUUCUACAGUCCGACGAUCGCUUCGAUAUCCGCAUGCUAUGUACACACAGCAAGGCUUACUAUCCGUCUCCUGACAUCCGAAGAGCUCGUCGCAGCACACACUAAUGGCCCUUGGGCUGCACGUGGUUAAGCAUAGCUGUCUCUGUGGCCCAACACAAAGAGGUAAACUUACUUAAAACACAGGGGUUUUGUUGCUGUUUGUUUUUUGUUAGUUUGUUUGUUGAUAAUUGGAUUGAGGAGUUAAUCCUCUGUCACAAUGUCAAAAGCAUGGACAUCCCUGAUAGAUUAUCUCUCAACCUCUCUUGCGGUCGCACUAGUGUGGAAUUCUCGGGUGUCAAGG
B5: ENSMUSG00000028439.270|Fam219a|220:224 (ssRNA)
RNA: GGGAGUUCUACAGUCCGACGAUCGCUUCGAUAUCCGCAUGCUAAGCUGAGGCUGUAGCUCAGUGAGAUGGUGGCUCUCCCAUGGCUGAAGACAAGUGCAAGCAGAGAGAGCCUCAGGCUGCUGGGCCUCGGACCCACGAGCCUCCUCUCACUGAGCCAGUGCGGCCAGAGUGUCUCUCCUUCAGGCGCCCCACAUGCCAGCAUUUCCACCCUCUGGAUUCUCCUCACAUGUCACUCUCCAGGUGCCGGGGCCUAGAGUGGGCCACACAGAAGGAGGAGUGGGGCUGUUGGCUUAGGAAGGGAACUCUUGCGGUCGCACUAGUGUGGAAUUCUCGGGUGUCAAGG
B6: ENSMUSG00000061578.426|Ksr2 (ssRNA)
RNA: GGGAGUUCUACAGUCCGACGAUCGCUUCGAUAUCCGCAUGCUAGACCACUGACCCGUCCAGACCCUCGCUUCUUACAAUGCCUCUUCUUCUGCCAGACCAGCCACCUGCCCCACUAACACCAAAUGGCUUCUGUCCCUGCUUCACGUUGCAAAUCCUUCAAGACAGAAGUUUCAGAGGGGAUAGUUCCUUCUAACCUUGUACUGGGACAUCAUCUAUGUCCCCAUCCCCAGAGCUGAAUUAGAGACACCAAGUAGCCUCUUGGGUUGUUUUGUGGGGUGUUCCCCUUGCUGGUCAAAGGAGUGCUCUUGCGGUCGCACUAGUGUGGAAUUCUCGGGUGUCAAGG
B7: ENSMUSG00000058297.310|Spock2 (ssRNA)
RNA: GGGAGUUCUACAGUCCGACGAUCGCUUCGAUAUCCGCAUGCUAGCAGCUAGCUACUGGGGACCUUGUGCUGAGGCUUCCAGGACAAAGCCCCAGUCUGGCUCUCCCCCAGCCUCUCAGGGGCACUGGCUGGUCACAUCCACUGAGUAUUGAUCGGUUGGACUUUAGGGAAGAGCCUCCUCCUUCCCAUUCCUUUCUGCCACCCUGGAAUGGCCACCUUAAUCGUCAUCUCCUCGGGGGGAAUACGGAAAUGUCACCAAGCUCCAUAAAGUGCUUCUCAUUCCACGACACAGUUCUGACUCUCCCUCUUGCGGUCGCACUAGUGUGGAAUUCUCGGGUGUCAAGG
B8: ENSMUSG00000090935.19|Synj2bp (ssRNA)
RNA: GGGAGUUCUACAGUCCGACGAUCGCUUCGAUAUCCGCAUGCUAAUUAUUUAGUCACGGAGGAAGAGAUCAACCUGACGAGAGGACCUUCGGGUAAAUGGCCAAGAUCUGAAGAACCUGCUGCACCAAGAUGCUGUAGACCUCUUCCGUAAUGCGGGAUGUGCUGUGUCCCUGAGAGUACAGCACAGGUUACCAGUGCAGAAUGGACCUAUAGUACAUCGAGGUGAAGGAGAGCCAAGUGGAGUUCCUGUAGCUAUGGUGCUGCUACCAGUGUUUGCCCUCACCAUGGUAGCAGUUUGGGCCUUCUCUUGCGGUCGCACUAGUGUGGAAUUCUCGGGUGUCAAGG
B9: ENSMUSG00000061578.1360|Ksr2|254:258 (ssRNA)
RNA: GGGAGUUCUACAGUCCGACGAUCGCUUCGAUAUCCGCAUGCUAAGGCAAGCAACCUUGCCAAGGCAGGCCAGACAGGACAGCCCAGCUUCCCACUCCAGACAUGUUGUUCUUACAUCUCUGACCCAGUGAUCUUUCUAGGGGUCUGUCACAUGUCCCAACAGGUGGACAGCUCUCCAAGUCACCAACCUGAGGAAAAUAUCCCUCCUUGUAAAAAGGCUUUCUCUUUGUAAAUGAUUCUGUUGCCUUUUUCUAAACACAAAGUAUAUAUACCUAUAAAUGCUAUAUAUAUUAUAUAACACAAUCUCUUGCGGUCGCACUAGUGUGGAAUUCUCGGGUGUCAAGG
B10: ENSMUSG00000029636.126|Wasf3 (ssRNA)
RNA: GGGAGUUCUACAGUCCGACGAUCGCUUCGAUAUCCGCAUGCUAUCACUUUCAUGGCUAGCCCUGAUAGCGUUGGGCACCAGUUAGCCAGGCCAUGUUCAAGCUGCCUAGAGUCUGCAGAGCUUGCAUGGCAGAGCGGCCGCAUCUGGUUCCCUCCUACUCCACCCAGUGGAAAAGAGACCUCCACGUUUUAUUUUCUGGGAUCCCUGCUCCUCUGUUCACCAGGGAGUGAGCACAGGUCAGCACCUCACCCCCCUUGCUCUGAAUCAUGGAAGCUUGGCUUUAGCUGAGAGAUGCCACCAGCUCUCUUGCGGUCGCACUAGUGUGGAAUUCUCGGGUGUCAAGG
B11: ENSMUSG00000038916.65|Soga3 (ssRNA)
RNA: GGGAGUUCUACAGUCCGACGAUCGCUUCGAUAUCCGCAUGCUAACCUUUCUUUGUUUUGCACUCUUGAGUCAUAGUUGACUGGCUGACUGUGAAAAAUGGACAAAGUCUCAUAAUUAUUCUGUAGGAAUUGAGUAUUAUUUUACACCUGGAAAAUUUCAGCUGGUUGCAUUUUCAAAUUCAUGUAGAGGCAUUAAUUAUAAGUCAAUGUAGAUGAUUUAUAAAUUAUCUCUGUUAUAAAUUAUGUAGAUUUGUAAGCAUGCUGUUACUCAUGUUAGACAAAAAGGAAAACAUCAAUGUCUAAUCUCUUGCGGUCGCACUAGUGUGGAAUUCUCGGGUGUCAAGG
B12: ENSMUSG00000061578.1302|Ksr2 (ssRNA)
RNA: GGGAGUUCUACAGUCCGACGAUCGCUUCGAUAUCCGCAUGCUAGGGAUUGGCUGUAGUUAAUUAAAAGCACCUGUCUCUGUCAUCUCUGCACCCAACUGAAUCUCCCACCCUCAAGUGUACCUCUCAGGAUAUCCCCAGGCACACGAAGAUGGAAUGGAAAGCCAGUGGGUAUCUCCCACCCACUUAGAUGCUGAUGGCCUGGGACUAUAAACAGGGACAGUUGGGUCUCCUAAGGAAUAGCUUCCAGGUCCAGGAUGCUGGCAUCUCCCAGAGAGAACUCCAUCCCCUGACCACCAAGGCCUCUCUUGCGGUCGCACUAGUGUGGAAUUCUCGGGUGUCAAGG
B13: ENSMUSG00000061578.924|Ksr2 (ssRNA)
RNA: GGGAGUUCUACAGUCCGACGAUCGCUUCGAUAUCCGCAUGCUACAUGAGCCCAGAUAGUCAAAGACUUCAGCACAAGGGUGUUUAGAGUAGGCAGUGUGGAAGUAUCAAUAAGGUUAUUGAGAUGAGGAUUUAGAAAGAUCCAUGUAUAAAAGGUCUAGAAGGAUGAAGAUCUAAAACAAGAAGACUGCAUGUUAACGCUCCUGCCACUGUUGCCCCUUCCUUUACCCUUGGCAGACAUUGCUAAUCAAUCUCAGCACAGUUUCCAACCACAGUCAUAGAACAUUUGCCACAAAGGCCCUGGACUCUUGCGGUCGCACUAGUGUGGAAUUCUCGGGUGUCAAGG

biological target: TDP-43 (Homo sapiens, UniProt Q13148 1-414); test: RNA Bind-n-Seq with designed 260-mer pool; 25 mM Tris-HCl, 150 mM KCl, 3 mM MgCl2, BSA (printed 500 mg/mL), 20 units/mL SUPERase IN; pH not stated; 500 nM RNA pool, 1 h, 4 C; TDP-43 5, 50, 500 nM; high values mean tight binding; conditions: protein: recombinant; tags: SBP (GST cleaved off with PreScission; pGEX-GST-SBP)
Sequence (Q13148 whole entry): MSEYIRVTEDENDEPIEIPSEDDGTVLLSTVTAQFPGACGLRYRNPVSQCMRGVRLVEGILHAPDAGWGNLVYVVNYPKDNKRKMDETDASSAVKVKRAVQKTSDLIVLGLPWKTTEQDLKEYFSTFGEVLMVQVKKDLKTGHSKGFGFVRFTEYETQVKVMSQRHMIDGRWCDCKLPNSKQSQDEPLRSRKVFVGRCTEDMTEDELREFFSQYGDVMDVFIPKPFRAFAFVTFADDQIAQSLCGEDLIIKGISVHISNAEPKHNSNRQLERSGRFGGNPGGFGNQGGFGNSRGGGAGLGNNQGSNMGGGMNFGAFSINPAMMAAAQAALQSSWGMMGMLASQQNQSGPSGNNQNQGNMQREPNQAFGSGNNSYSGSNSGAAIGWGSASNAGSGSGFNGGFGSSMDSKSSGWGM
Summary of the method: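 For each oligo, R gives binding as its mapped-read-normalized abundance after pulldown divided by its abundance in input. Bead-captured SBP-tagged TDP-43 (5, 50 or 500 nM) was incubated with 500 nM of an in vitro-transcribed 260-nt 3′ UTR oligo pool for 1 h at 4 °C in 25 mM Tris-HCl, 150 mM KCl, 3 mM MgCl2, BSA and SUPERase IN on streptavidin beads. Washed, biotin-eluted RNA was reverse transcribed, PCR-amplified and sequenced.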

Binder | binding signal
B1 | 0.996 R (bound/input frequency ratio)
B2 | 0.305 R (bound/input frequency ratio)
B3 | 0.308 R (bound/input frequency ratio)
B4 | 1.85 R (bound/input frequency ratio)
B5 | 1.33 R (bound/input frequency ratio)
B6 | 1.01 R (bound/input frequency ratio)
B7 | 0.874 R (bound/input frequency ratio)
B8 | 0.919 R (bound/input frequency ratio)
B9 | 0.201 R (bound/input frequency ratio)
B10 | 1.2 R (bound/input frequency ratio)
B11 | 0.077 R (bound/input frequency ratio)
B12 | 0.444 R (bound/input frequency ratio)
B13 | 1.12 R (bound/input frequency ratio)
